Laboratory results taken from PubChem BioAssay.
Several values for one entry are separate records, joined by “and”; a condition that tells them apart may be missing. Equal values may be shown once. Activity calls are given as the source filed them.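 The calls were made as follows, unless noted: active = normalized viability below 100% at a tested concentration; inactive = the rest.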

How the values were obtained:
[1] = stimulators of nuclear beta-catenin in C2C12, primary screen, imaging, WNT3A-conditioned medium, mouse C2C12, NPC library (AID 1117326; in the data active = nuclear beta-catenin stimulation mostly above about 4.2%, no sharp cut-off; inactive = mostly below about 10%); conditions: stronger effect = higher value
[2] = stimulators of insulin release from INS-1E, primary screen, cell-based, 5 mM glucose, NPC library (AID 1117329;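 active = compound raises insulin release from rat beta cells at 5 mM glucose, no numeric limit stated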); conditions: rat INS-1E insulin secretion, at 10 µM, stronger effect = higher value
[3] = growth inhibition of GSK3B-pretreated HCT116 cells – cell-based, CellTiter-Glo, 0.2 to 20 µM (AID 1117336;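 active = compounds lowering colon cancer cell viability after pretreatment blocking the GSK3B kinase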); conditions: HCT116 viability after GSK3B inhibitor, at 20 µM, stronger effect = higher value
[4] = inhibition of endothelial tube formation, primary screen, imaging, VEGF stimulated, CD31 staining, tube area, NPC library (AID 1117340;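 active = compound that reduces growth-factor-driven endothelial tube area in a mixed cell culture, no cutoff stated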); conditions: VEGF-stimulated ADSC/ECFC co-culture, at 10 µM, stronger effect = higher value
[5] = glucagon-like peptide 1 release enhancers, primary assay, NCI-H716 cell line, NPC library (AID 1117341;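 active = compound raises GLP1 secretion from the human gut endocrine cells, with no numeric limit stated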); conditions: NCI-H716 cells, at 10 µM, stronger effect = higher value
[6] = HCT116 colon cancer cell growth inhibition, primary screen, CellTiter-Glo luminescence, NPC library (AID 1117342;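 active = compounds that lower survival of HCT116 colon cancer cells in the luminescence readout, no numeric limit stated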); conditions: at 20 µM (top of the series)
[7] = CellTiter-Glo luminescent readout of SW480 viability loss, NPC library primary (AID 1117343;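 active = compounds that lower viability of the colon cancer cells in the luminescence readout, with no numeric limit stated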); conditions: CellTiter-Glo luminescence; at 20 µM (top of the series)
[8] = decreased DLD-1 cellular survival, CellTiter-Glo luminescent readout, NPC compound collection, primary HTS (AID 1117346;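 active = compounds that lower survival of DLD-1 colon cancer cells in the luminescence readout, no cutoff given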); conditions: DLD-1 viability, CellTiter-Glo luminescence; at 20 µM (top of the series)
[9] = target: 6-phosphogluconate dehydrogenase, decarboxylating (Homo sapiens) (UniProt P52209); assay: 6PGD enzyme inhibitors, primary screen, biochemical, human, recombinant enzyme, NADPH absorbance (AID 1159550;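 active = at least 20% inhibition of 6-phosphogluconate dehydrogenase activity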); conditions: recombinant 6PGD, NADPH absorbance 341 nm; at 10 µM; stronger effect = higher value
Chain of 6-phosphogluconate dehydrogenase, decarboxylating (Homo sapiens) (P52209 whole entry, looked up): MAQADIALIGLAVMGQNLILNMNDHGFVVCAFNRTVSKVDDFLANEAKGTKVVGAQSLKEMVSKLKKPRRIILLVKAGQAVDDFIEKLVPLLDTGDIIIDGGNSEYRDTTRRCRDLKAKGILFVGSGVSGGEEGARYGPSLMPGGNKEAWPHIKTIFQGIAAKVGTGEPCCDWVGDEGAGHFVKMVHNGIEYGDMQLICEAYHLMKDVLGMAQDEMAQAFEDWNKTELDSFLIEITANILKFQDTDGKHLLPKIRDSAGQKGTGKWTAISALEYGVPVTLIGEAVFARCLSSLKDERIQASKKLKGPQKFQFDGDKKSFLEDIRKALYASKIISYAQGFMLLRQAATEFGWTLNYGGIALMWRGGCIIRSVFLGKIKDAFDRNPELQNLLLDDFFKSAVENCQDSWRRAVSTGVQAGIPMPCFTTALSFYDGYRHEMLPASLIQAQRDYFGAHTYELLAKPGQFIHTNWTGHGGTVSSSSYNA

[10] = modulation of C. elegans fzo-1 (AID 1259413; call rule not given here;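 also: fzo-1 mutant C. elegans worms in liquid wells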); conditions: C. elegans fzo-1 modulator screen, mean read-out; stronger effect = higher value
[11] = differential killing of epithelial or mesenchymal cells, primary screen, imaging, PC-3E GFP, TEM4-18 mCherry, co-culture (AID 1345086;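 active = compounds killing one labelled cell type while sparing the other, by normalised counts and ratio limits, not self-fluorescent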;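 also: cells exposed to compound for 72 h before imaging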;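 as to red/green cell ratio (normalised): normalised mesenchymal count divided by normalised epithelial count so high means epithelial killing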); conditions: imaging cell counts, at 1 µM
[12] = sensitizers of A549 cells to miR-34 induction, primary screen, imaging, A549 dox-inducible miR-34, nuclei and caspase counts (AID 1347080;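 active = compounds whose cell count with miR-34 switched on is under 0.7 times the count with it off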); conditions: A549 miR-34 inducible, Hoechst nuclei count, 48 h
[13] = survival rescue of mitochondrial mutant cells in low glucose, primary screen, MELAS cybrids, Rieske KO mouse fibroblasts, CellTiter-Glo (AID 1508586;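 active = mean z-score across replicates of 1.96 or higher in either the MELAS or the Rieske mutant cell line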;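 also: z relative to plate mean and SD of compound and empty wells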)
[14] = ovarian cancer cell viability with rucaparib, profiling panel, oncology-focused library, rucaparib conditional (AID 1508598); conditions: patient-derived ovarian cancer cells, CellTiter-Glo viability, 144 h, stronger effect = lower value
[15] = target: NAD(+) hydrolase SARM1 (Homo sapiens) (UniProt Q6SZW1); assay: SARM1 TIR NADase inhibitors, cell lysate, NAD-Glo luminescence (AID 1508614;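 active = compound whose remaining NAD level is above about 45 nM, limit read from the data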;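 also: higher remaining NAD means stronger inhibition of SARM1 NADase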); conditions: SAM-TIR HEK293T lysate NADase, at 1 µM, stronger effect = higher value
Chain of NAD(+) hydrolase SARM1 (Homo sapiens) (Q6SZW1 whole entry, looked up, the tested form may be a part): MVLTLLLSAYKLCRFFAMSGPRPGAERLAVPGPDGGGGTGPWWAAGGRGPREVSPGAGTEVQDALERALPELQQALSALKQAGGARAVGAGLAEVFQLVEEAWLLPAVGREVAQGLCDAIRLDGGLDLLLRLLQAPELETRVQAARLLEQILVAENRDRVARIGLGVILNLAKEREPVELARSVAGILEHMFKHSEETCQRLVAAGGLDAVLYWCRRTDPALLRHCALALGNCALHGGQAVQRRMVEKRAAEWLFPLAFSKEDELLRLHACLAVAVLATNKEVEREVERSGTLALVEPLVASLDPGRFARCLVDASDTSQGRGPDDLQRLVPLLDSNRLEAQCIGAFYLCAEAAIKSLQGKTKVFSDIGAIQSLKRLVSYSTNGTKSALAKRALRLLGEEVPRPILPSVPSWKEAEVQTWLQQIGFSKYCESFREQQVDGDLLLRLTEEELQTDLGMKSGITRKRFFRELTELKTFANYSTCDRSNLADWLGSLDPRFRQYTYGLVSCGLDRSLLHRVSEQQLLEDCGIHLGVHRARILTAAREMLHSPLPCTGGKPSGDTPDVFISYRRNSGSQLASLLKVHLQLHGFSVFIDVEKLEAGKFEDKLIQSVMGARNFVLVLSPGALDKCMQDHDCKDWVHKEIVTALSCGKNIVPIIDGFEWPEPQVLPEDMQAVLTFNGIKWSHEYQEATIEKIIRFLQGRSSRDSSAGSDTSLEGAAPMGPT

[16] = target: Mitogen-activated protein kinase 7 (Homo sapiens) (UniProt Q13164); assay: ERK5 transactivation activators in reporter cells, primary screen, cell-based, HTS (AID 1508626;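 active = luciferase signal above three times the same-plate solvent-only control wells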;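 also: luciferase driven by Gal4-ERK5 fusion binding five Gal4 sites before minimal TATA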); conditions: HeLa Gal4-ERK5 transactivation, 18 h, at 5 µM, stronger effect = higher value
Chain of Mitogen-activated protein kinase 7 (Homo sapiens) (Q13164 whole entry, looked up, the tested form may be a part): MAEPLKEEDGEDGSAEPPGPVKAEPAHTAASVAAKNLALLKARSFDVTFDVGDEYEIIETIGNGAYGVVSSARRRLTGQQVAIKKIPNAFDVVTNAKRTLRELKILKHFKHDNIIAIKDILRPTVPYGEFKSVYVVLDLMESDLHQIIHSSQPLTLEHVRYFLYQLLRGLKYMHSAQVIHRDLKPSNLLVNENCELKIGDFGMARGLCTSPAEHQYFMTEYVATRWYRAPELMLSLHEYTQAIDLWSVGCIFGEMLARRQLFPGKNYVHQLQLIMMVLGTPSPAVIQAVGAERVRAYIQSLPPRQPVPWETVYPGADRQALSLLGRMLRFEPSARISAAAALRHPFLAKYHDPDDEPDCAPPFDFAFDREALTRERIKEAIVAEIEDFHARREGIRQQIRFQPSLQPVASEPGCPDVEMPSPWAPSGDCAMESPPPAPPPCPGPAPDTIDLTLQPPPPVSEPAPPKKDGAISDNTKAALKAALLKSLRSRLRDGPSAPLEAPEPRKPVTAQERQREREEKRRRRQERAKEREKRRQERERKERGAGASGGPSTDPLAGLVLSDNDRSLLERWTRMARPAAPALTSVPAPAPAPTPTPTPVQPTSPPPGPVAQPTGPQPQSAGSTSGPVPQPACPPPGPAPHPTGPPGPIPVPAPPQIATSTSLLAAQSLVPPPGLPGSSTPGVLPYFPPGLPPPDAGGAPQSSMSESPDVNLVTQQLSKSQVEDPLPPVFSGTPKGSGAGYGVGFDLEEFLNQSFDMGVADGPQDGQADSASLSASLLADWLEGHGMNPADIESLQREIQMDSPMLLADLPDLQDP

[17] = ICB984 medulloblastoma cell growth inhibition, synergistic combos for chromothripsis tumors, cisplatin or BGB combos (AID 1671451; call rule not given here;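 also: cells exposed for 96 hours before readout; 0% = vehicle DMSO and 100% = killing by high DMSO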); conditions: ICB984 medulloblastoma cells, drug combinations, stronger effect = higher value
[18] = system: F380Y; assay: modulators of BK channel variants, profiling panel, selectivity assay, cell-based, U2OS BacMam, thallium flux, beta subunits (AID 1259406;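 active = thallium flux through the channel raised or lowered by more than 3 SD from vehicle-only wells, actives on both sides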;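 also: initial slope of Thallos dye fluorescence rise after thallium is added; log ratio against the mean of 0.3% DMSO vehicle wells on the same plate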); conditions: at 30 µM
[19] = system: F380Y/beta1; assay: as above; conditions: at 30 µM
[20] = system: F380Y/beta2Delta; assay: as above; conditions: at 30 µM

CCCCCCNC(=O)n1cc(F)c(=O)[nH]c1=O
-22.5% and -2.82%: inhibition ([17]; BGB IC40 combo, at 0.005 µM)
0.677 and -3.1: z-score ([13]; Rieske KO mouse fibroblast survival, CellTiter-Glo 72 h)
3110 and 2180: cell count ([12]; measured here: total cells without miR-34 induction)
-43.5% and -25.3%: inhibition ([17]; cisplatin combo, at 5 µM)
1.38 and 0.815: fold change ([12]; measured here: relative caspase fold change +Dox/-Dox)
0.75: normalised cell number ([11]; measured here: mesenchymal TEM4-18 mCherry cell survival)
active: nuclear beta-catenin stimulation ([1]; at 10 µM) 41.7% | viability decrease [3] 65.6% | tube area decrease [4] 68.7% | viability decrease (inhibition) [7] 83.7% | viability ([14]; at 1.25 µM, OCI-P5x cells, with rucaparib 20 µM, 100% = cells with rucaparib alone) 95.1% | viability ([14]; at 5 µM, OCI-P5x cells, with rucaparib 20 µM, 100% = cells with rucaparib alone) 76.9% | viability ([14]; at 5 µM, OCI-P5x cells, without rucaparib) 77.9%
9.5%: nuclear beta-catenin stimulation ([1]; stimulation, at 2 µM)
-17.4% and -9.29%: inhibition ([17]; BGB IC20 combo, at 0.005 µM)
-14.5% and -8.95%: inhibition ([17]; measured here: 5 uM single agent, at 5 µM)
3390 and 2360: cell count ([12]; measured here: total cells with miR-34 induction, stronger effect = lower value)
inactive: insulin secretion stimulation [2] 0.3% | GLP1 secretion stimulation [5] -0.8% | inhibition of viability [6] 42% | viability decrease (inhibition) [8] 30.3% | inhibition [9] 1.06% | mean signal [10] 292 | red/green cell ratio (normalised) ([11]; actives lie on both sides, counts scaled to control wells, 1 = unselective) 0.85 | fold change ([12]; stronger effect = lower value, cell number ratio, induced over uninduced) 1.09 and 1.08 | z-score ([13]; MELAS cybrid survival, CellTiter-Glo 48 h, stronger effect = higher value) -0.365 and -0.769 | viability ([14]; at 0.000305 µM, OCI-C5x cells, with rucaparib 10 µM, 100% = cells with rucaparib alone) 125% | viability ([14]; at 0.000305 µM, OCI-C5x cells, without rucaparib) 114% | viability ([14]; at 0.000305 µM, OCI-P5x cells, with rucaparib 20 µM, 100% = cells with rucaparib alone) 108% | viability ([14]; at 0.000305 µM, OCI-P5x cells, without rucaparib) 129% | viability ([14]; at 0.00122 µM, OCI-C5x cells, with rucaparib 10 µM, 100% = cells with rucaparib alone) 128% | viability ([14]; at 0.00122 µM, OCI-C5x cells, without rucaparib) 121% | viability ([14]; at 0.00122 µM, OCI-P5x cells, with rucaparib 20 µM, 100% = cells with rucaparib alone) 115% | viability ([14]; at 0.00122 µM, OCI-P5x cells, without rucaparib) 115% | viability ([14]; at 0.00488 µM, OCI-C5x cells, with rucaparib 10 µM, 100% = cells with rucaparib alone) 115% | viability ([14]; at 0.00488 µM, OCI-C5x cells, without rucaparib) 125% | viability ([14]; at 0.00488 µM, OCI-P5x cells, with rucaparib 20 µM, 100% = cells with rucaparib alone) 108% | viability ([14]; at 0.00488 µM, OCI-P5x cells, without rucaparib) 117% | viability ([14]; at 0.0195 µM, OCI-C5x cells, with rucaparib 10 µM, 100% = cells with rucaparib alone) 114% | viability ([14]; at 0.0195 µM, OCI-C5x cells, without rucaparib) 113% | viability ([14]; at 0.0195 µM, OCI-P5x cells, with rucaparib 20 µM, 100% = cells with rucaparib alone) 107% | viability ([14]; at 0.0195 µM, OCI-P5x cells, without rucaparib) 113% | viability ([14]; at 0.0781 µM, OCI-C5x cells, with rucaparib 10 µM, 100% = cells with rucaparib alone) 134% | viability ([14]; at 0.0781 µM, OCI-C5x cells, without rucaparib) 117% | viability ([14]; at 0.0781 µM, OCI-P5x cells, with rucaparib 20 µM, 100% = cells with rucaparib alone) 103% | viability ([14]; at 0.0781 µM, OCI-P5x cells, without rucaparib) 117% | viability ([14]; at 0.313 µM, OCI-C5x cells, with rucaparib 10 µM, 100% = cells with rucaparib alone) 133% | viability ([14]; at 0.313 µM, OCI-C5x cells, without rucaparib) 112% | viability ([14]; at 0.313 µM, OCI-P5x cells, with rucaparib 20 µM, 100% = cells with rucaparib alone) 101% | viability ([14]; at 0.313 µM, OCI-P5x cells, without rucaparib) 112% | viability ([14]; at 1.25 µM, OCI-C5x cells, with rucaparib 10 µM, 100% = cells with rucaparib alone) 129% | viability ([14]; at 1.25 µM, OCI-C5x cells, without rucaparib) 128% | viability ([14]; at 1.25 µM, OCI-P5x cells, without rucaparib) 104% | viability ([14]; at 5 µM, OCI-C5x cells, with rucaparib 10 µM, 100% = cells with rucaparib alone) 223% | viability ([14]; at 5 µM, OCI-C5x cells, without rucaparib) 172% | remaining NAD [15] 10 nM | luciferase signal [16] 32 AU | inhibition ([17]; at 0.5 µM) -42.7% and -3.92% | log fold change Tl+ flux [18] -0.0314 | log fold change Tl+ flux [19] -0.0124 | log fold change Tl+ flux [20] -0.0543
-50% and -4.83%: inhibition ([17]; cisplatin combo, at 0.5 µM)
-33.9% and 7.79%: inhibition ([17]; cisplatin combo, at 0.05 µM)
0.88: normalised cell number ([11]; measured here: epithelial PC-3E GFP cell survival)
-29.3% and 7.79%: inhibition ([17]; BGB IC40 combo, at 0.05 µM)
